The campaign covered roughly 5,500 compounds. About 2,000 (36%) were called active. Not shown: some 18% with an inconclusive outcome. Rule as the data show it: active = normalized growth mostly below about 0.91 (no sharp cut-off); inconclusive = no clear call, values can overlap the other calls; inactive = mostly above about 0.92. The list shows a part of the results.
Assay: chemical genetic growth profiling, strain panel (AID 1159580);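 also: tested at 20 µM; growth read once vehicle control cultures reached saturation at 30 °C; 1 = growth at the plate median or of vehicle wells; lower values mean less growth of the strain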
Details: growth OD
[1] = S. cerevisiae deletion strains, locus YAL013W, strain DEP1, stronger effect = lower value
[2] = S. cerevisiae deletion strains, locus YAL040C, strain CLN3, stronger effect = lower value
[3] = S. cerevisiae deletion strains, locus YCL061C, strain MRC1 (second series), stronger effect = lower value
[4] = S. cerevisiae deletion strains, locus YCL061C, strain MRC1, stronger effect = lower value
[5] = S. cerevisiae deletion strains, locus YDR150W, strain NUM1, stronger effect = lower value
[6] = S. cerevisiae deletion strains, locus YDR363W, strain ESC2, stronger effect = lower value
[7] = S. cerevisiae deletion strains, locus YER002W, strain NOP16, stronger effect = lower value
[8] = S. cerevisiae deletion strains, locus YGR229C, strain SMI1, stronger effect = lower value
[9] = S. cerevisiae deletion strains, locus YHR030C, strain SLT2, stronger effect = lower value
[10] = S. cerevisiae deletion strains, locus YMR307W, strain GAS1, stronger effect = lower value
[11] = S. cerevisiae deletion strains, locus YNL128W, strain TEP1, stronger effect = lower value
[12] = S. cerevisiae deletion strains, locus YNL175C, strain NOP13, stronger effect = lower value
[13] = S. cerevisiae deletion strains, locus YNL197C, strain WHI3, stronger effect = lower value
[14] = S. cerevisiae deletion strains, locus YNL224C, strain SQS1, stronger effect = lower value
[15] = S. cerevisiae deletion strains, locus YOR083W, strain WHI5 (second series), stronger effect = lower value
[16] = S. cerevisiae deletion strains, locus YPL055C, strain LGE1, stronger effect = lower value
[17] = S. cerevisiae deletion strains, locus YPL241C, strain CIN2, stronger effect = lower value
[18] = S. cerevisiae deletion strains, locus YGR078C, strain PAC10, stronger effect = lower value
[19] = S. cerevisiae deletion strains, locus YJR075W, strain HOC1, stronger effect = lower value
[20] = S. cerevisiae deletion strains, locus YMR263W, strain SAP30, stronger effect = lower value
[21] = S. cerevisiae deletion strains, locus YNL322C, strain KRE1, stronger effect = lower value

Measured: normalized growth

Oc1cc2c(cc1O)C(c1ccccc1)CNCC2 (configuration not stated)
inactive: [1] 0.977 | S. cerevisiae deletion strains, locus YAL021C, strain ccr4, stronger effect = lower value 0.972 | S. cerevisiae deletion strains, locus YAL026C, strain drs2, stronger effect = lower value 0.988 | S. cerevisiae deletion strains, locus YAL030W, strain snc1, stronger effect = lower value 1.01 | [2] 1.03 | S. cerevisiae deletion strains, locus YBL061C, strain skt5, stronger effect = lower value 0.996 | S. cerevisiae deletion strains, locus YBR009C, strain hhf1, stronger effect = lower value 1.05 | S. cerevisiae deletion strains, locus YBR023C, strain chs3, stronger effect = lower value 0.998 | S. cerevisiae deletion strains, locus YBR171W, strain sec66, stronger effect = lower value 0.912 | S. cerevisiae deletion strains, locus YBR231C, strain swc5, stronger effect = lower value 1.01 | S. cerevisiae deletion strains, locus YBR279W, strain paf1, stronger effect = lower value 0.988 | S. cerevisiae deletion strains, locus YCL011C, strain gbp2, stronger effect = lower value 0.984 | S. cerevisiae deletion strains, locus YCL016C, strain dcc1, stronger effect = lower value 1 | [3] 0.982 | [4] 0.992 | S. cerevisiae deletion strains, locus YCL069W, strain vba3, stronger effect = lower value 1 | S. cerevisiae deletion strains, locus YCR088W, strain abp1, stronger effect = lower value 0.999 | S. cerevisiae deletion strains, locus YDL005C, strain med2, stronger effect = lower value 1 | S. cerevisiae deletion strains, locus YDL040C, strain nat1, stronger effect = lower value 1.01 | S. cerevisiae deletion strains, locus YDR001C, strain nth1, stronger effect = lower value 0.994 | S. cerevisiae deletion strains, locus YDR069C, strain doa4, stronger effect = lower value 0.974 | S. cerevisiae deletion strains, locus YDR137W, strain rgp1, stronger effect = lower value 0.967 | [5] 0.963 | S. cerevisiae deletion strains, locus YDR159W, strain sac3, stronger effect = lower value 1.01 | S. cerevisiae deletion strains, locus YDR195W, strain ref2 1.07 | S. cerevisiae deletion strains, locus YDR297W, strain sur2, stronger effect = lower value 0.996 | S. cerevisiae deletion strains, locus YDR334W, strain swr1, stronger effect = lower value 0.963 | S. cerevisiae deletion strains, locus YDR335W, strain msn5, stronger effect = lower value 0.979 | [6] 0.983 | S. cerevisiae deletion strains, locus YDR392W, strain spt3, stronger effect = lower value 0.845 | S. cerevisiae deletion strains, locus YEL003W, strain gim4, stronger effect = lower value 0.976 | S. cerevisiae deletion strains, locus YEL037C, strain rad23, stronger effect = lower value 1 | S. cerevisiae deletion strains, locus YEL061C, strain CIN8 (second series), stronger effect = lower value 0.99 | [7] 1 | S. cerevisiae deletion strains, locus YER015W, strain faa2, stronger effect = lower value 1.02 | S. cerevisiae deletion strains, locus YER016W, strain bim1, stronger effect = lower value 1.01 | S. cerevisiae deletion strains, locus YER111C, strain swi4, stronger effect = lower value 0.993 | S. cerevisiae deletion strains, locus YER155C, strain BEM2 (second series), stronger effect = lower value 1.01 | S. cerevisiae deletion strains, locus YFR010W, strain ubp6, stronger effect = lower value 0.95 | S. cerevisiae deletion strains, locus YGL167C, strain pmr1, stronger effect = lower value 0.994 | S. cerevisiae deletion strains, locus YGL173C, strain kem1, stronger effect = lower value 1 | S. cerevisiae deletion strains, locus YGL227W, strain vid30, stronger effect = lower value 1.01 | S. cerevisiae deletion strains, locus YGL240W, strain doc1, stronger effect = lower value 1.05 | S. cerevisiae deletion strains, locus YGL253W, strain hxk2, stronger effect = lower value 0.991 | [8] 0.958 | S. cerevisiae deletion strains, locus YHR013C, strain ard1, stronger effect = lower value 0.96 | S. cerevisiae deletion strains, locus YHR027C, strain rpn1, stronger effect = lower value 0.989 | [9] 0.986 | S. cerevisiae deletion strains, locus YHR079C, strain IRE1, stronger effect = lower value 0.989 | S. cerevisiae deletion strains, locus YHR142W, strain chs7, stronger effect = lower value 0.916 | S. cerevisiae deletion strains, locus YJL092W, strain hpr5, stronger effect = lower value 0.974 | S. cerevisiae deletion strains, locus YJL095W, strain BCK1 (second series), stronger effect = lower value 1.01 | S. cerevisiae deletion strains, locus YJL095W, strain BCK1, stronger effect = lower value 0.98 | S. cerevisiae deletion strains, locus YJL115W, strain asf1, stronger effect = lower value 0.991 | S. cerevisiae deletion strains, locus YJL129C, strain trk1, stronger effect = lower value 0.921 | S. cerevisiae deletion strains, locus YJL154C, strain vps35, stronger effect = lower value 1 | S. cerevisiae deletion strains, locus YJL164C, strain tpk1, stronger effect = lower value 0.967 | S. cerevisiae deletion strains, locus YJL166W, strain qcr8, stronger effect = lower value 0.995 | S. cerevisiae deletion strains, locus YJL187C, strain SWE1, stronger effect = lower value 1 | S. cerevisiae deletion strains, locus YJR066W, strain TOR1, stronger effect = lower value 0.943 | S. cerevisiae deletion strains, locus YKL160W, strain elf1, stronger effect = lower value 0.942 | S. cerevisiae deletion strains, locus YKR026C, strain gcn3, stronger effect = lower value 0.995 | S. cerevisiae deletion strains, locus YKR091W, strain srl3, stronger effect = lower value 1 | S. cerevisiae deletion strains, locus YLL001W, strain dnm1, stronger effect = lower value 0.989 | S. cerevisiae deletion strains, locus YLL026W, stronger effect = lower value 1 | S. cerevisiae deletion strains, locus YLL041C, strain sdh2, stronger effect = lower value 0.989 | S. cerevisiae deletion strains, locus YLR027C, strain aat2, stronger effect = lower value 0.977 | S. cerevisiae deletion strains, locus YLR113W, strain HOG1, stronger effect = lower value 0.979 | S. cerevisiae deletion strains, locus YLR221C, strain rsa3, stronger effect = lower value 0.948 | S. cerevisiae deletion strains, locus YLR258W, strain gsy2, stronger effect = lower value 1.02 | S. cerevisiae deletion strains, locus YLR262C, strain YPT6 (second series), stronger effect = lower value 0.919 | S. cerevisiae deletion strains, locus YLR320W, strain mms22, stronger effect = lower value 0.966 | S. cerevisiae deletion strains, locus YLR342W, strain FKS1, stronger effect = lower value 0.994 | S. cerevisiae deletion strains, locus YLR357W, strain rsc2, stronger effect = lower value 1.04 | S. cerevisiae deletion strains, locus YLR370C, strain arc18, stronger effect = lower value 0.991 | S. cerevisiae deletion strains, locus YLR384C, strain iki3, stronger effect = lower value 1.01 | S. cerevisiae deletion strains, locus YML120C, strain ndi1, stronger effect = lower value 0.94 | S. cerevisiae deletion strains, locus YMR058W, strain fet3, stronger effect = lower value 0.945 | S. cerevisiae deletion strains, locus YMR125W, strain sto1, stronger effect = lower value 1.02 | S. cerevisiae deletion strains, locus YMR129W, stronger effect = lower value 0.984 | S. cerevisiae deletion strains, locus YMR205C, strain PFK2, stronger effect = lower value 1.06 | S. cerevisiae deletion strains, locus YMR231W, strain pep5, stronger effect = lower value 1.02 | [10] 0.992 | S. cerevisiae deletion strains, locus YNL071W, strain lat1, stronger effect = lower value 0.964 | [11] 0.981 | [12] 1.04 | S. cerevisiae deletion strains, locus YNL183C, strain NPR1, stronger effect = lower value 0.952 | [13] 1.03 | S. cerevisiae deletion strains, locus YNL209W, strain ssb2, stronger effect = lower value 0.997 | [14] 0.993 | S. cerevisiae deletion strains, locus YNL248C, strain rpa49, stronger effect = lower value 0.93 | S. cerevisiae deletion strains, locus YNL322C, strain KRE1 (second series), stronger effect = lower value 0.989 | S. cerevisiae deletion strains, locus YNR049C, strain mso1, stronger effect = lower value 1 | S. cerevisiae deletion strains, locus YOR001W, strain rrp6, stronger effect = lower value 0.918 | S. cerevisiae deletion strains, locus YOR070C, strain gyp1, stronger effect = lower value 0.992 | S. cerevisiae deletion strains, locus YOR080W, strain dia2, stronger effect = lower value 1 | [15] 1.02 | S. cerevisiae deletion strains, locus YOR083W, strain WHI5, stronger effect = lower value 0.922 | S. cerevisiae deletion strains, locus YOR106W, strain vam3, stronger effect = lower value 0.919 | S. cerevisiae deletion strains, locus YOR231W, strain MKK1, stronger effect = lower value 0.941 | S. cerevisiae deletion strains, locus YOR265W, strain rbl2, stronger effect = lower value 0.997 | S. cerevisiae deletion strains, locus YOR270C, strain vph1, stronger effect = lower value 0.967 | S. cerevisiae deletion strains, locus YOR290C, strain snf2, stronger effect = lower value 0.92 | S. cerevisiae deletion strains, locus YPL051W, strain arl3, stronger effect = lower value 0.938 | [16] 0.948 | S. cerevisiae deletion strains, locus YPL078C, strain atp4, stronger effect = lower value 0.945 | S. cerevisiae deletion strains, locus YPL106C, strain sse1, stronger effect = lower value 0.972 | S. cerevisiae deletion strains, locus YPL240C, strain hsp82, stronger effect = lower value 0.983 | [17] 0.997 | S. cerevisiae deletion strains, locus YPL256C, strain CLN2, stronger effect = lower value 0.984

Oc1cc2c(cc1O)[C@H]1c3ccccc3CN[C@@H]1CC2
inactive: [2] 1.01 | [6] 0.985 | [7] 1.03 | [18] 1 | [20] 1 | [11] 1.01 | [12] 1.03 | [13] 1.02 | [14] 1.02 | [15] 1.01
active: [1] 0.9 | [3] 0.845 | [5] 0.848 | [8] 0.685 | [19] 0.843 | [10] 0.871 | [16] 0.864 | [17] 0.925

NC1CCc2cc(O)c(O)cc2C1 (configuration not stated)
inactive: [1] 0.978 | [2] 1.01 | [3] 1.01 | [5] 1.01 | [6] 0.979 | [7] 1.02 | [18] 1.04 | [19] 0.985 | [20] 0.997 | [11] 1.01 | [12] 1.02 | [13] 1.01 | [14] 1.01 | [15] 1.08 | [16] 0.976

CC(C)(C)c1ccc(S(=O)(=O)/C=C/C#N)cc1
active: [1] 0.234 | [2] 0.0822 | [7] 0.139 | [18] 0.0608 | [11] 0.0795 | [12] 0.227 | [13] 0.0935 | [14] 0.255 | [15] 0.0681
inactive: [21] 1.01

Cn1nccc1NS(=O)(=O)c1ccc(C(C)(C)C)cc1
inactive: [1] 0.982 | S. cerevisiae deletion strains, locus YBR229C, strain ROT2, stronger effect = lower value 0.97 | [4] 0.982 | S. cerevisiae deletion strains, locus YDL101C, strain DUN1, stronger effect = lower value 0.983 | [5] 0.992 | S. cerevisiae deletion strains, locus YEL061C, strain CIN8, stronger effect = lower value 0.984 | [18] 0.985 | [8] 0.981 | [9] 0.948 | S. cerevisiae deletion strains, locus YHR087W, strain rtc3, stronger effect = lower value 0.973 | S. cerevisiae deletion strains, locus YJR043C, strain POL32, stronger effect = lower value 0.978 | [19] 0.987 | S. cerevisiae deletion strains, locus YKL190W, strain CNB1, stronger effect = lower value 0.96 | S. cerevisiae deletion strains, locus YLR039C, strain RIC1, stronger effect = lower value 0.92 | S. cerevisiae deletion strains, locus YLR058C, strain SHM2 (second series), stronger effect = lower value 0.975 | S. cerevisiae deletion strains, locus YLR085C, strain ARP6, stronger effect = lower value 1.08 | S. cerevisiae deletion strains, locus YLR262C, strain YPT6, stronger effect = lower value 0.82 | S. cerevisiae deletion strains, locus YML094W, strain GIM5, stronger effect = lower value 1.03 | S. cerevisiae deletion strains, locus YMR219W, strain ESC1, stronger effect = lower value 0.985 | [20] 0.979 | [11] 0.968 | S. cerevisiae deletion strains, locus YNL153C, strain GIM3, stronger effect = lower value 0.989 | S. cerevisiae deletion strains, locus YNL298W, strain CLA4 (second series), stronger effect = lower value 0.948 | [21] 0.98 | S. cerevisiae deletion strains, locus YNR030W, strain Alg12, stronger effect = lower value 1 | [16] 1.03 | [17] 1.01 | S. cerevisiae deletion strains, locus YPR135W, strain CTF4, stronger effect = lower value 0.929 | S. cerevisiae strains, strain wild type, stronger effect = lower value 0.959

Source: PubChem BioAssay AID1159580 (chemical genetic matrix, 2015)
